Data taken from PubChem BioAssay (Tox21).
Records with an inconclusive call do not appear. The source made the active and inactive calls. Unless noted, calls follow the shape of the full dose curve.

Tests used:
[1] = Nuclear factor erythroid 2-related factor 2/antioxidant responsive element (Nrf2/ARE) small molecule agonists: qHTS cell viability counter screen in human keratinocytes (AID 1919968; active = well fitted curve in the direction sought with a large enough effect in the repeat runs; an effect the other way counts as inactive or inconclusive; also: nearly all actives have a fitted effect of over 55% in size; also: potency is read from the fitted curve at half-maximal effect)
Method in brief: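 Cells of the KeratinoSens line were plated at 1,500 per well and left for 5 h before compound transfer from DMSO stocks. After a 23 h incubation (37 C, 5% CO2), CellTiter-Fluor was added. Signal was taken as fluorescence intensity 1 h later.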

[2] = molecular target: Gonadotropin-releasing hormone receptor (Homo sapiens) (UniProt P30968); test: Human gonadotropin-releasing hormone receptor (GnRHR) small molecule agonists, calcium flux assay in GnRHR-HEK293 cells (AID 1920063); also: nearly all actives have a fitted effect of over 35% in size; also: potency is read from the fitted curve at half-maximal effect
Method in brief: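 Compounds dissolved in DMSO are pin-transferred onto dye-loaded GnRHR-HEK293 cells, which were seeded 18 h before at 37 C/5% CO2. Calcium signal is read as fluorescence intensity at 1 s intervals for 3 min.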

[3] = molecular target: KiSS-1 receptor (Homo sapiens) (UniProt Q969F8); test: Human kisspeptin (KISS1R) small molecule agonists, calcium flux assay in KISS1R-HEK293 cells (AID 1920064; active = well fitted curve in the direction sought with a large enough effect in the repeat runs; an effect the other way counts as inactive or inconclusive)
Method in brief: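 Cell line: HEK293, stable human KISS1R. Dye loading 1 h at 37 C after 18 h culture. Read: kinetic fluorescence, 480/540 nm, 3 min at 1 s intervals.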

[4] = G protein-coupled receptor (GPCR) small molecule agonists, calcium flux assay: HEK293 wild type cell line counter screen (AID 1920065)
Method in brief: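 Tox21 10K compounds, 15 concentrations each in triplicate, pin-transferred in DMSO onto dye-loaded cells; kinetic read at 480/540 nm for 3 min, 1 s intervals.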

[5] = p53 small molecule agonists, cell-based qHTS assay with rat liver microsomes (AID 1963578)
Method in brief: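 Agonist mode in p53RE-bla reporter cells, with compounds co-incubated 16 h at 37 C alongside 0.5 mg/mL rat liver microsomes and 0.5 mg/mL NADPH (final), followed by a 2 h LiveBLAzer detection step.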

[6] = p53 small molecule agonists, cell-based qHTS assay with rat liver microsomes: qHTS cell viability counter screen (AID 1963580); also: nearly all actives have a fitted effect of over 45% in size
Method in brief: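 Counter screen for cytotoxicity under metabolic activation: rat liver microsomes and NADPH, 0.5 mg/mL final each, added with compounds to p53RE-bla HCT-116 cells; 16 h at 37 C, then ATP luminescence read.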

[7] = p53 small molecule agonists, cell-based qHTS assay: qHTS cell viability counter screen (AID 1963581); also: nearly all actives have a fitted effect of over 45% in size
Method in brief: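 ATP content measured by luminescence in HCT-116 p53RE-bla cells treated 16 h at 37 C, same wells as the reporter screen.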

[8] = p53 small molecule agonists, cell-based qHTS assay (AID 1963582; active = well fitted activation curve with a large enough effect in the signal ratio in the repeat runs, not every such curve was filed as active; the % refers to the signal ratio)
Method in brief: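 16 h compound exposure (37 C) of p53 response element–bla cells, preceded by 5 h recovery at 37 C/5% CO2; read-out via LiveBLAzer B/G FRET substrate, 2 h RT, fluorescence intensity.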

[9] = molecular target: 5-hydroxytryptamine receptor 2A (Homo sapiens) (UniProt P28223); test: 5-hydroxytryptamine receptor 2A (HTR2A) small molecule antagonists, cell-based qHTS assay (AID 1963586); also: nearly all actives have a fitted effect of over 45% in size
Method in brief: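 CHO cells stably expressing human HTR2A were plated for 18 h at 37 C, then loaded with calcium dye for 1 h. Compounds were preincubated 5 min at room temperature before DOI (4 nM solution) was added. Kinetic fluorescence was read for 3 min.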

[10] = molecular target: 5-hydroxytryptamine receptor 2A (Homo sapiens) (UniProt P28223); test: 5-hydroxytryptamine receptor 2A (HTR2A) small molecule agonists, cell-based qHTS assay (AID 1963587); also: nearly all actives have a fitted effect of over 30% in size; also: potency is read from the fitted curve at half-maximal effect
Method in brief: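 HTR2A-CHO cells, plated 18 h at 37 C/5% CO2, dye-loaded 1 h at 37 C; compounds in DMSO added by pin tool (agonist mode). Intracellular calcium flux read as kinetic fluorescence on FDSS over 2 min at 1 s intervals.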

[11] = molecular target: Muscarinic acetylcholine receptor M1 (Homo sapiens) (UniProt P11229); test: Cholinergic receptor muscarinic 1 (CHRM1) small molecule antagonists, cell-based qHTS assay (AID 1963588); also: nearly all actives have a fitted effect of over 40% in size
Method in brief: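 Compounds were tested at 15 concentrations in three independent runs. Dye-loaded CHRM1-CHO cells were exposed 5 min at room temperature before stimulation by acetylcholine added at 50nM. Intracellular calcium was read kinetically on FDSS for 3 min.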

[12] = molecular target: Muscarinic acetylcholine receptor M1 (Homo sapiens) (UniProt P11229); test: Cholinergic receptor muscarinic 1 (CHRM1) small molecule agonists, cell-based qHTS assay (AID 1963589); also: nearly all actives have a fitted effect of over 35% in size
Method in brief: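 Homogeneous fluorescence calcium flux, agonist mode. Human M1-expressing CHO cells; compound dosed at 15 concentrations, three independent runs; signal sampled every 1 sec.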

[13] = cAMP Responsive Elements (CRE) small molecule agonists, cell-based qHTS assay (AID 1963590)
Method in brief: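 HEK 293T cells stably bearing CRE-bla were plated at 2,000 cells per well and rested 18 h. Compounds, positive controls or DMSO were added for 3 h at 37 C. LiveBLAzer B/G substrate was then loaded for 2 h at room temperature.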

[14] = molecular target: Beta-2 adrenergic receptor (Homo sapiens) (UniProt P07550); test: Adrenergic beta2 receptor (ADRB2) small molecule antagonists, cell-based qHTS assay (AID 1963592); also: series mostly up to about 92 µM; nearly all actives have a fitted effect of over 50% in size
Method in brief: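 Assay format: CHO-ADRB2 cells, 18-20hr seeding at 37C/5% CO2, then compound plus 1nM isoproterenol agonist mix for 0.5hr RT. Homogeneous time-resolved fluorescence cAMP detection after 1hr, expressed as 665/615 nm ratio.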

[15] = molecular target: D(2) dopamine receptor (Homo sapiens) (UniProt P14416); test: Dopamine D2 receptor (DRD2) small molecule antagonists, cell-based qHTS assay (AID 1963595; active = well fitted inhibition curve with a large enough effect in the signal ratio in the repeat runs, with a control signal flat; the % refers to the signal ratio)
Method in brief: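 Readout: HTRF cAMP, cAMP-d2 competing with cellular cAMP for anti-cAMP cryptate, read after 1 h. Cells: DRD2-HEK293. Conditions: 0.1 mM Ro20-1724, 12 nM quinpirole, 200 nM NKH477, 30 min RT.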

[16] = cAMP Responsive Elements (CRE) small molecule antagonists, cell-based qHTS assay (AID 1963591; active = well fitted inhibition curve with a large enough effect in the signal ratio in the repeat runs, not every such curve was filed as active; the % refers to the signal ratio)
Method in brief: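 First, CRE-bla HEK293T cells settled 18 h at 37 C. Next, compound and 0.25 uM final NKH477 were applied for 3 h. Last, LiveBLAzer B/G substrate was loaded for 2 h at room temperature.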

[17] = molecular target: Beta-2 adrenergic receptor (Homo sapiens) (UniProt P07550); test: Adrenergic beta2 receptor (ADRB2) small molecule agonists, cell-based qHTS assay (AID 1963593);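 also: CHO cells stably overexpressing human ADRB2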
Method in brief: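 CHO cells stably over-expressing ADRB2 were plated overnight at 37C, then dosed with compounds plus a stimulation mix containing 100uM IBMX and 25uM Ro-20-1724 for 0.5hr at room temperature. cAMP was measured by HTRF competition, 1hr.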

[18] = molecular target: D(2) dopamine receptor (Homo sapiens) (UniProt P14416); test: Dopamine D2 receptor (DRD2) small molecule agonists, cell-based qHTS assay (AID 1963594); also: nearly all actives have a fitted effect of over 35% in size
Method in brief: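 HEK293 cells stably expressing DRD2 were cultured 24 h at 37 C, then given Ro20-1724 (0.1 mM final) and compounds for 10 min at room temperature. NKH477 (200nM) was then added for 30 min. cAMP was read by HTRF.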

[19] = p53 small molecule agonists, cell-based qHTS assay with human liver microsomes: qHTS cell viability counter screen (AID 1963579); also: nearly all actives have a fitted effect of over 45% in size; also: potency is read from the fitted curve at half-maximal effect
Method in brief: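 Metabolically activated exposure: compounds, human liver microsomes and NADPH (0.5 mg/mL final apiece) were added to p53RE-bla cells seeded 5 h earlier, left 16 h at 37 C, and then assessed for viability by CellTiter-Glo luminescence.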

Measured: Potency

Chain of Beta-2 adrenergic receptor (Homo sapiens) (P07550 whole entry, looked up): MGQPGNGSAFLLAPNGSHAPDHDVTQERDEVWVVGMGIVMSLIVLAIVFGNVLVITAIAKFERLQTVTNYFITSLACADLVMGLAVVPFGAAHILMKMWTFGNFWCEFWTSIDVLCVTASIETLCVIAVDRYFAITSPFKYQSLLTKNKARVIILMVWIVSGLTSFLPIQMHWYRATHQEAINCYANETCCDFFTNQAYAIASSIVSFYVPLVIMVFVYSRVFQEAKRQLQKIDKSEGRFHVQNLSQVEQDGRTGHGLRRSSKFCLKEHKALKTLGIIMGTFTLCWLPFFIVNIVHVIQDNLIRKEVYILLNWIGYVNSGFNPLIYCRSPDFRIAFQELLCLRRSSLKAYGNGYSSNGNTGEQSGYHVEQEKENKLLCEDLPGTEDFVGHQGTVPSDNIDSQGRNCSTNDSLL
Chain of 5-hydroxytryptamine receptor 2A (Homo sapiens) (P28223 whole entry, looked up): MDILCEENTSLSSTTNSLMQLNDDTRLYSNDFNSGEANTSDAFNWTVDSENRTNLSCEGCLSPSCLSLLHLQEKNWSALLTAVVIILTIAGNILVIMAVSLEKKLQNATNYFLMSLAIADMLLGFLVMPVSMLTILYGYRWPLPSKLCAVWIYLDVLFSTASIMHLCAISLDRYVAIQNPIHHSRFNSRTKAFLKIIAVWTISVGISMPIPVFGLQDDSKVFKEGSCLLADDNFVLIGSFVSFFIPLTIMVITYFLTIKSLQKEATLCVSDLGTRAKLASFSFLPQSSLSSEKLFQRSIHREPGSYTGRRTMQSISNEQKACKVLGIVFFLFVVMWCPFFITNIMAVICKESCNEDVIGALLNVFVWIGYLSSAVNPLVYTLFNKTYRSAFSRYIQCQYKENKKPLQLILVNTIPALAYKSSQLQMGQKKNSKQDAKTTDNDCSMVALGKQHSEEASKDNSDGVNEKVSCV
Chain of Gonadotropin-releasing hormone receptor (Homo sapiens) (P30968 whole entry, looked up): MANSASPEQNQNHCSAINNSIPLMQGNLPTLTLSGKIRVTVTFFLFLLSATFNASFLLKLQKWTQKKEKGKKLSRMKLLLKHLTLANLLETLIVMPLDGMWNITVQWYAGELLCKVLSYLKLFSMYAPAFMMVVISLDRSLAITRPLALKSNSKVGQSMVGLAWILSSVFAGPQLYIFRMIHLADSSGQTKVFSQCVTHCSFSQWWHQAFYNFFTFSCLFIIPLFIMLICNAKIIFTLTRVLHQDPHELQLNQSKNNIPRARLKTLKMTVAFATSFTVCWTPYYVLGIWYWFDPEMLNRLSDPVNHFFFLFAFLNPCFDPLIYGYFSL
Chain of Muscarinic acetylcholine receptor M1 (Homo sapiens) (P11229 whole entry, looked up): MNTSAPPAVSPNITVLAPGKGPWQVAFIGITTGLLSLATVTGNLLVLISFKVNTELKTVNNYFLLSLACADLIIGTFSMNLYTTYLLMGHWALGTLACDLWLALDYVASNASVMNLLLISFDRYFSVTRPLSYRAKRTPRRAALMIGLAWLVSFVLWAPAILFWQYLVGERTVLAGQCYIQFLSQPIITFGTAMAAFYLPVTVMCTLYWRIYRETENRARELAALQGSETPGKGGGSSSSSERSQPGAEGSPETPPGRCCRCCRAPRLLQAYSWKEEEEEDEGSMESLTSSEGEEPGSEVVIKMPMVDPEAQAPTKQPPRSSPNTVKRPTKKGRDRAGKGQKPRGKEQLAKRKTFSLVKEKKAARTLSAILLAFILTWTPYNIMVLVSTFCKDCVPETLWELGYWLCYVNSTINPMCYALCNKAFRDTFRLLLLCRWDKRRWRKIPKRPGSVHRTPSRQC
Chain of D(2) dopamine receptor (Homo sapiens) (P14416 whole entry, looked up): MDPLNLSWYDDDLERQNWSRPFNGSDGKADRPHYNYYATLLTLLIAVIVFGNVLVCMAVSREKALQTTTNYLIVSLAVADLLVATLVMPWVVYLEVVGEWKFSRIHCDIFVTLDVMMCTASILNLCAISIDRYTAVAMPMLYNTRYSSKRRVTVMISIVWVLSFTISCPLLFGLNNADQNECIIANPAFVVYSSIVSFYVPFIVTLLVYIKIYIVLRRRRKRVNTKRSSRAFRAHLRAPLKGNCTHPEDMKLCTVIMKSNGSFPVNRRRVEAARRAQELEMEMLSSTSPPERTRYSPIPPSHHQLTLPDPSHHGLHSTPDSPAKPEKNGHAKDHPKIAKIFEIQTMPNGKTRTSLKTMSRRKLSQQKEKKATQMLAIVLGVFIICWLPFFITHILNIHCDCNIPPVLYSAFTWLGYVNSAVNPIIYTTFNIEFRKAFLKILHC
Chain of KiSS-1 receptor (Homo sapiens) (Q969F8 whole entry, looked up): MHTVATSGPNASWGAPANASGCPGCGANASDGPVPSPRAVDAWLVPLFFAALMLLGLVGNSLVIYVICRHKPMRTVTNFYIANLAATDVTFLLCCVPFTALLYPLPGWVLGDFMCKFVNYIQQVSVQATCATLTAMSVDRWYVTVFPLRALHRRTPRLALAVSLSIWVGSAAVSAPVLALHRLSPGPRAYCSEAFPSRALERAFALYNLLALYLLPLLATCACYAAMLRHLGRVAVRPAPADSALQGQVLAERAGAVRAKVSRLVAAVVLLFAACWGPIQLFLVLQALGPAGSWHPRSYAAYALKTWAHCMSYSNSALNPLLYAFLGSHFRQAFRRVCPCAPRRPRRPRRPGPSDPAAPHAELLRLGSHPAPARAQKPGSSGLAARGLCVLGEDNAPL

c1cnc(N2CCN(Cc3ccc4c(c3)OCO4)CC2)nc1
not listed: [16] | [17] | [18] | [19]
inactive: all other assays above

Clc1ccc2nsnc2c1NC1=NCCN1
not listed: [13] | [19]
inactive: all other assays above

CCCCC(CC)COC(=O)CCCCC(=O)OCc1ccccc1 (configuration not stated)
not listed: [5]
inactive: all other assays above

CC(=O)OC1C2(C)CCC(C2)C1(C)C (configuration not stated)
not listed: [5] | [8] | [13]
inactive: all other assays above

CCCCCCCCC(CO)CCCCCC (configuration not stated)
not listed: [5] | [8]
inactive: all other assays above

C1COCO1
not listed: [5] | [8]
inactive: all other assays above

Nc1nc(Cl)cc(Cl)n1
not listed: [5] | [8] | [13] | [16] | [17]
inactive: all other assays above

COc1cc(S(=O)(=O)Nc2ccccc2)c(OC)cc1N
not listed: [5] | [8] | [14] | [17]
inactive: all other assays above

CCC(C)[O-].CCC(C)[O-].CCOC(=O)/C=C(/C)[O-].[Al+3]
not listed: [5] | [8] | [15] | [16] | [17]
inactive: all other assays above

CC(=O)OCC(=O)[C@@]1(O)[C@H](OC(C)=O)C[C@H]2[C@@H]3CCC4=CC(=O)C=C[C@]4(C)[C@@]3(F)[C@@H](O)C[C@@]21C
not listed: [9] | [11] | [19]
inactive: all other assays above

O=C(N[C@H](CO)[C@H](O)c1ccc([N+](=O)[O-])cc1)C(Cl)Cl
inactive: [1] | [2] | [3] | [4] | [5] | [6] | [7] | [13] | [16] | [14]

CN(C)CC/C=C1\c2ccccc2COc2ccccc21
not listed: [5] | [9] | [10] | [11] | [12] | [14] | [17]
inactive: all other assays above

CCCCC[Si](OCC)(OCC)OCC
not listed: [5] | [8]
inactive: all other assays above

C=C[Si](OC)(OC)OC
not listed: [5] | [8] | [13]
inactive: all other assays above

Cc1c[nH]c(=S)[nH]c1=O
not listed: [5] | [8]
inactive: all other assays above

CC1(C)[C@@H](O)CC[C@]2(C)[C@H]3C(=O)C=C4[C@@H]5C[C@@](C)(C(=O)O)CC[C@]5(C)CC[C@@]4(C)[C@]3(C)CC[C@@H]12
active: [1] 67.8 µM | [2] 34.3 µM | [19] 32 µM | [10] 48.4 µM
not listed: [6] | [7] | [12] | [13] | [16]
inactive: all other assays above

O=C(O)c1ccc(S(=O)(=O)O)cc1C(=O)O
not listed: [5] | [6] | [8] | [9] | [16]
inactive: all other assays above

C=C(C)C(=O)OCCOc1ccccc1
not listed: [5] | [8] | [9] | [10] | [16] | [17]
inactive: all other assays above

CC(C)CCCCCCOC(=O)C1CCCCC1C(=O)OCCCCCCC(C)C (configuration not stated)
not listed: [5] | [8] | [11] | [17]
inactive: all other assays above

C1C2OC2C2C1C1CC2C2OC12 (configuration not stated)
not listed: [5] | [6] | [8] | [10] | [11] | [17]
inactive: all other assays above

N[C@@H]1CONC1=O
not listed: [5] | [6] | [8]
inactive: all other assays above

COC(OC)(C(=O)c1ccccc1)c1ccccc1
not listed: [5] | [8] | [19]
inactive: all other assays above

CN(Cc1ccc(C(C)(C)C)cc1)Cc1cccc2ccccc12
active: [1] 11.9 µM
not listed: [5] | [8] | [9] | [10] | [11] | [12] | [13]
inactive: all other assays above

CCN(C(=O)N(CC)c1ccccc1)c1ccccc1
not listed: [5] | [8] | [9] | [10] | [11] | [13] | [16] | [17]
inactive: all other assays above

C/C=C1/C(=O)C[C@H]2[C@@H]3CCC4=CC(=O)CC[C@]4(C)[C@H]3CC[C@]12C
not listed: [5] | [8] | [9] | [11] | [13] | [16] | [17]
inactive: all other assays above

CC(C)C1CCC(C(=O)N[C@H](Cc2ccccc2)C(=O)O)CC1 (some centres not stated)
not listed: [5] | [6] | [8] | [9] | [10] | [11] | [12] | [14]
inactive: all other assays above

Oc1cccc(Nc2ccccc2)c1
not listed: [5] | [8] | [9] | [15] | [17]
inactive: all other assays above
